MEKK2 mut-MEK5: MEK5 binding signal on mutant MEKK2 PB1, primary screen, biochemical, multiplex bead flow cytometry, Alexa488-MEK5 | 290,000 compounds, 0.35% hits | percent response, % at 10 µM | Alexa488-MEK5 binding to MEKK2 mutant | AID 1530, 2009; in the data active = percent response above about 24%, passing the limit was not always enough
ANO1 activ: TMEM16A chloride channel activators or potentiators, primary screen, cell-based, HTS. Anoctamin-1 (Mus musculus), Q8BHY3. B-score at 10 µM. HEK293 TMEM16A/YFP-H148Q/I152L, iodide quench fluorescence; hits give low values. AID 623877, 2012. 340,000 compounds, 0.3% hits;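 active = fluorescence-ratio B-score plate-corrected deviation score at least 3 library SD below zero, with starting fluorescence score within 5 deviations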;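 also: channel opened by trigger with iodide after compound preincubation; score built on the fluorescence ratio of max minus min over baseline; more negative score means more quench and so TMEM16A activation or potentiation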
Target sequence (Q8BHY3 whole entry, looked up): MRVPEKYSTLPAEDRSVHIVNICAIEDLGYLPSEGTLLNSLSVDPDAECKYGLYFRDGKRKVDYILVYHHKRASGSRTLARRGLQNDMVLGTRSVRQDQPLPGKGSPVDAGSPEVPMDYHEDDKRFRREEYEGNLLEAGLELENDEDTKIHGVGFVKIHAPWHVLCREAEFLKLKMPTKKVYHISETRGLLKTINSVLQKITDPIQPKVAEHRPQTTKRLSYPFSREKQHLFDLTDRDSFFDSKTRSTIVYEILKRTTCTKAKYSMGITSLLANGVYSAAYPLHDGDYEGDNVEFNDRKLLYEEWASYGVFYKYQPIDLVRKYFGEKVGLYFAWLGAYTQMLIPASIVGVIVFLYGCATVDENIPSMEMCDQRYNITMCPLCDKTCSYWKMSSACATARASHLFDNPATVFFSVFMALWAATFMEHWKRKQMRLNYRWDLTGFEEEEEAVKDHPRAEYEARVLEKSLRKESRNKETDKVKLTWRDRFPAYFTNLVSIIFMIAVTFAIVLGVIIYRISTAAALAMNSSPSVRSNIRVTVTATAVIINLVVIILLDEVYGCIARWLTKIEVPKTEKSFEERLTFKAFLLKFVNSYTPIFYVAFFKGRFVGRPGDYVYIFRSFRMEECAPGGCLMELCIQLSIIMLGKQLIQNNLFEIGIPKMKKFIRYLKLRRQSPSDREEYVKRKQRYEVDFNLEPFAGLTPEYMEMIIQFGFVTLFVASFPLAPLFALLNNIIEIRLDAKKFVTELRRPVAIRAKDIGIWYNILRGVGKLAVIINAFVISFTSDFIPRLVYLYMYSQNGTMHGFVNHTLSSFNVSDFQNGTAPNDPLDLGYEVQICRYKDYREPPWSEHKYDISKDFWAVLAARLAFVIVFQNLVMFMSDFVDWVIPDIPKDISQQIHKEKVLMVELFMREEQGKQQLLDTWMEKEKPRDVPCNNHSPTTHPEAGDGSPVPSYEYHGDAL
MEKK2 WT-MEK5: modulators of MEK5 binding to wildtype MEKK2, primary screen, biochemical, multiplex bead flow cytometry, Alexa488-MEK5; Alexa488-MEK5 binding to MEKK2 WT; actives lie on both sides; binding response (% of control), % at 10 µM; 290,000 compounds, 1.1% hits; AID 1531, 2009; Mitogen-activated protein kinase kinase kinase 2 (Homo sapiens), Q9Y2U5; in the data active = binding response below about 67% or above about 130%
TMEM16A inh: TMEM16A chloride channel inhibitors, primary screen, cell-based, HTS; Anoctamin-1 (Mus musculus), Q8BHY3; HEK293 TMEM16A/YFP iodide influx fluorescence, ionomycin; normalized B-score (activity score, 25-100; higher = stronger inhibition) at 10 µM; 310,000 compounds, 1.2% hits;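 active = ratio plate-corrected score three or more library SD toward inhibition, starting fluorescence score within five deviations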;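 also: score derived from kinetic fluorescence span divided by baseline fluorescence per well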
MEKK3 PB1 HTS: modulators of MEKK3-MEK5 PB1 binding, primary screen, biochemical, wildtype MEKK3, multiplex bead flow cytometry, Alexa488-MEK5 | bead-based flow cytometry, Alexa488-MEK5 binding to MEKK3; actives lie on both sides; 0 = blocked by unlabeled MEK5, 100 = vehicle | Mitogen-activated protein kinase kinase kinase 3 (Homo sapiens), Q99759 | 290,000 compounds, 1.4% hits | binding response (% of control), % at 10 µM | AID 1529, 2009;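 active = binding response more than 3 SD above or below the average of its plate-row segment, actives on both sides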;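 also: Alexa488 bead fluorescence after subtracting the streptavidin-only scavenger bead signal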
NTR1 ag: agonists of human NTR1, primary screen, imaging, U2OS cells, beta-arrestin-GFP, high content; activation, % at 20 µM; 330,000 compounds, 0.17% hits; Neurotensin receptor type 1 (Homo sapiens), P30989; NTR1-U2OS beta-arrestin-GFP spot imaging, agonist mode;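 active = activation at or above 40% of the spot to cytoplasm intensity ratio, with at least 20 cells analyzed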
MEKK2wt confirm: modulators of MEK5 binding to wildtype MEKK2, confirmation, biochemical, single concentration, multiplex bead flow cytometry; shares compounds with MEKK3 PB1 HTS; Alexa488-MEK5 binding to MEKK2 WT; actives lie on both sides; 5,900 compounds, 2.4% hits; binding response (% of control), % at 10 µM; in the data active = binding response below about 16% or above about 210%; inactive = in between
MEKK2mut-MEK5: mutant MEKK2 PB1-MEK5 binding signal retest – biochemical, single concentration, multiplex bead flow cytometry, confirmation; shares compounds with MEKK3 PB1 HTS; Alexa488-MEK5 binding to MEKK2 mutant; percent response, % at 10 µM; 5,900 compounds, 2% hits; AID 1893, 2009; in the data active = percent response mostly above about 71%, no sharp cut-off; inactive = mostly below about 38%;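 also: higher means compound restores mutant binding toward wildtype level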
MEKK3 confirm: MEKK3 wild-type PB1 binding to MEK5, inhibitors, confirmation, biochemical, bead multiplex flow cytometry, single concentration, wildtype. shares compounds with MEKK3 PB1 HTS. binding response (% of control), % at 10 µM. 5,900 compounds, 1.8% hits. Alexa488-MEK5 binding to MEKK3; hits give low values;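 active = binding response below 72% of control, or above a set upper limit, though filed actives all read lower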;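 also: lower values mean stronger disruption of MEK5 binding to MEKK3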
Large screens that a line does not name were inactive (follow-up assays come after a bar, where shown); [ ] = dose if it differs, or a comment. Rows were chosen to be rich in hits. Some 3.4% of all compounds tested hit in one or more screens of this group.

COc1ccc(C(=O)N[C@H](C(=O)NCc2cccs2)C(C)C)cc1	none
Cc1ccc(C(=O)C2(C)C3c4cc(Br)ccc4OC(=O)C32C(=O)c2ccco2)cc1 (centres undefined)	MEKK2 WT-MEK5 39[inhibitor], MEKK3 PB1 HTS 24[inhibitor] | MEKK2wt confirm inactive | MEKK2mut-MEK5 inactive | MEKK3 confirm inactive
COC(=O)CS(=O)(=O)c1cccc2cccnc12	MEKK2 WT-MEK5 4.0[inhibitor], MEKK3 PB1 HTS 3.0[inhibitor] | MEKK2wt confirm inactive | MEKK2mut-MEK5 inactive | MEKK3 confirm inactive
COc1ccc(/C=N\NC(=O)CC(=O)Nc2cccc(Cl)c2)cc1OC	MEKK3 PB1 HTS 73.0[inhibitor] | MEKK2wt confirm inactive | MEKK2mut-MEK5 inactive | MEKK3 confirm inactive
N#CC1=C(SCC(=O)Nc2ccc(C(=O)O)cc2)NC(=O)CC1c1ccco1 (centres undefined)	none
CCc1ccc(C(=O)C(C)OC(=O)c2cccc(S(=O)(=O)N3CCOCC3)c2)cc1 (centres undefined)	none (no result: MEKK2 mut-MEK5, MEKK2 WT-MEK5, MEKK3 PB1 HTS)
O=C(NCc1ccco1)C1CC(c2ccc(F)cc2)=NO1 (centres undefined)	MEKK3 PB1 HTS 73[inhibitor] | MEKK2wt confirm inactive | MEKK2mut-MEK5 inactive | MEKK3 confirm inactive
CCOc1ccc(NC(=S)NNC(=S)Nc2cccc(C(F)(F)F)c2)cc1	none
COc1ccc(/C=C2/Sc3ccc(C(=O)NCCCN4CCOCC4)cc3NC2=O)cc1OC	none
COc1ccccc1CN(C)C(=O)c1ccccc1SCC(=O)N1CCCC1	none (no result: MEKK2 mut-MEK5, MEKK2 WT-MEK5, TMEM16A inh, MEKK3 PB1 HTS)
CCOc1ccc(CNCCc2ccc(S(N)(=O)=O)cc2)cc1	none
O=c1c2c3c(sc2nc2sc(CN4CCOCC4)cn12)CCCC3	none (no result: TMEM16A inh, NTR1 ag)
COc1ccc(C)cc1NC(=O)c1ccc(NS(=O)(=O)c2cccc3cccnc23)cc1	MEKK3 PB1 HTS 131 | MEKK2wt confirm inactive | MEKK2mut-MEK5 inactive | MEKK3 confirm inactive
O=C(CCSCc1cccc(Cl)c1)NC1CCCC1	none
COc1ccc(CCNc2cc(C)nc3c(-c4ccc(Cl)cc4)cnn23)cc1OC	MEKK3 PB1 HTS 136 | MEKK2wt confirm inactive | MEKK2mut-MEK5 inactive | MEKK3 confirm inactive
CCSC1=NC2(CCCCC2)Nc2sc3c(c21)CCCC3	MEKK2 WT-MEK5 2.0[inhibitor], MEKK3 PB1 HTS 3.0[inhibitor] | MEKK2wt confirm inactive | MEKK2mut-MEK5 inactive | MEKK3 confirm inactive
Cc1occc1-c1nnc(SCC(=O)c2ccc(F)cc2)o1	MEKK3 PB1 HTS 48[inhibitor] | MEKK2wt confirm inactive | MEKK2mut-MEK5 inactive | MEKK3 confirm inactive
CC(=O)N1CCN(C(=O)CCC(=O)O)CC1	MEKK2 WT-MEK5 7.0[inhibitor], MEKK3 PB1 HTS 19[inhibitor] | MEKK2wt confirm inactive | MEKK2mut-MEK5 inactive | MEKK3 confirm inactive
CC1(C)Cc2c(ccc3ccccc23)-c2nnc(-c3cccnc3)n21	MEKK2 WT-MEK5 -8.0[inhibitor], MEKK3 PB1 HTS 0.0[inhibitor] | MEKK2wt confirm inactive | MEKK2mut-MEK5 inactive | MEKK3 confirm inactive
COc1ccc(/C=C/c2cccc[n+]2C)c(O)c1	none
CCC(CO)[n+]1c(C)cc(/C=C2\Sc3ccccc3N2Cc2ccccc2)cc1C (centres undefined)	MEKK2 WT-MEK5 63.0[inhibitor] (no result: NTR1 ag) | MEKK2wt confirm inactive | MEKK2mut-MEK5 inactive | MEKK3 confirm inactive
CC(=O)OCC(=O)[C@@]1(O)CC[C@H]2[C@@H]3CCC4=CC(=O)C=C[C@]4(C)[C@@]3(F)[C@@H](O)C[C@@]21C	none (no result: MEKK2 mut-MEK5, MEKK2 WT-MEK5, MEKK3 PB1 HTS)
COc1cc(OC)c(CN2CCc3c([nH]c4ccccc34)C2)cc1Br	MEKK2 mut-MEK5 30 | MEKK2wt confirm inactive | MEKK2mut-MEK5 inactive | MEKK3 confirm inactive
CC1(C)CC2(CCCN(C(=S)Nc3ccccc3)C2)CCO1 (centres undefined)	MEKK3 PB1 HTS 128 | MEKK2wt confirm inactive | MEKK2mut-MEK5 inactive | MEKK3 confirm inactive
CCN1CCN(c2ccc(S(=O)(=O)N3CCCCC3)cc2NC(=O)COc2cc(C)ccc2Cl)CC1	none (no result: MEKK2 mut-MEK5, MEKK2 WT-MEK5, MEKK3 PB1 HTS)
COc1ccc(NC(=S)NC2CC3CCCC(C2)N3C2CC2)cc1 (centres undefined)	MEKK3 PB1 HTS 135 | MEKK2wt confirm inactive | MEKK2mut-MEK5 inactive | MEKK3 confirm inactive
S=C(NCCCc1ccccc1)Nc1ccccc1	none
O=C(Nc1csnn1)OCc1ccccc1	none (no result: MEKK2 mut-MEK5, MEKK2 WT-MEK5, TMEM16A inh, MEKK3 PB1 HTS, NTR1 ag)
O=C(CSc1nnc2ccc(-c3ccccc3)nn12)NCC1CCCO1 (centres undefined)	none
OCc1ccccc1OCCCN1CCC(Cc2ccccc2)CC1	MEKK2 mut-MEK5 24, MEKK2 WT-MEK5 194 | MEKK2wt confirm inactive | MEKK2mut-MEK5 inactive | MEKK3 confirm inactive
CCc1c(C)nc(SCC(=O)NNC(=O)Cc2ccc(OC)cc2)[nH]c1=O	none
Cc1cccc(N(CC(=O)NCc2ccccc2)C(=O)CCC(=O)Nc2nccs2)c1	none
COc1ccc(/C=C/C(=O)NCCn2c(C)cc3ccccc32)cc1OC	MEKK3 PB1 HTS 67[inhibitor] | MEKK2wt confirm inactive | MEKK2mut-MEK5 inactive | MEKK3 confirm inactive
COc1ccc2cc3c(N)nn(C(=O)Cc4ccccc4OC)c3nc2c1	none
Cc1nc2nc(SCC(=O)NCCCN3CCCCC3)nn2c(C)c1Cc1ccccc1	none
CCN(CC)CCOC(=O)c1ccc(NC(=O)CCCN2C(=O)/C(=C\c3cccs3)SC2=S)cc1	MEKK2 WT-MEK5 154.0 | MEKK2wt confirm inactive | MEKK2mut-MEK5 inactive | MEKK3 confirm inactive
N=C1/C(=C\c2ccc(OC(=O)c3ccccc3Cl)cc2)C(=O)N=C2SC(N3CCOCC3)=NN12	none
COc1ccc(CN2CCC(CO)(Cc3ccccc3)CC2)cc1Cn1cccn1	none
Cc1ccc2[nH]c(=O)c(CN(Cc3cccs3)C(=S)NCc3ccco3)cc2c1	MEKK3 PB1 HTS 130 | MEKK2wt confirm inactive | MEKK2mut-MEK5 inactive | MEKK3 confirm inactive
CCOC(=O)c1ccc(S(=O)(=O)N2CCN(C(=O)c3cc4ccccc4o3)CC2)cc1	none (no result: MEKK2 mut-MEK5, MEKK2 WT-MEK5, TMEM16A inh, MEKK3 PB1 HTS)
On1c(-c2ccccc2Cl)nc2ccccc21	MEKK3 PB1 HTS 132 | MEKK2wt confirm inactive | MEKK2mut-MEK5 inactive | MEKK3 confirm inactive

Compound activity as filed in PubChem BioAssay.
